# Results: article PMC4336329 (PLoS ONE, 2015)
# The campaign covered roughly 310,000 compounds. About 14,000 (4.5%) showed an effect of 50% or more. The effect is printed as a negative number. The sample as a whole holds a higher share of strong results than the screen did.
# Molecular target: human ether-à-go-go-related gene (hERG) potassium channel (human, UniProt Q12809)
# Experiment: primary screen, population patch clamp on CHO cells stably expressing hERG; higher = less effect of the substance
# 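Also: peak tail current of the secondary pulse compared with the same well before compound.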
# Sequence of human ether-à-go-go-related gene (hERG) potassium channel (Q12809 whole entry, looked up): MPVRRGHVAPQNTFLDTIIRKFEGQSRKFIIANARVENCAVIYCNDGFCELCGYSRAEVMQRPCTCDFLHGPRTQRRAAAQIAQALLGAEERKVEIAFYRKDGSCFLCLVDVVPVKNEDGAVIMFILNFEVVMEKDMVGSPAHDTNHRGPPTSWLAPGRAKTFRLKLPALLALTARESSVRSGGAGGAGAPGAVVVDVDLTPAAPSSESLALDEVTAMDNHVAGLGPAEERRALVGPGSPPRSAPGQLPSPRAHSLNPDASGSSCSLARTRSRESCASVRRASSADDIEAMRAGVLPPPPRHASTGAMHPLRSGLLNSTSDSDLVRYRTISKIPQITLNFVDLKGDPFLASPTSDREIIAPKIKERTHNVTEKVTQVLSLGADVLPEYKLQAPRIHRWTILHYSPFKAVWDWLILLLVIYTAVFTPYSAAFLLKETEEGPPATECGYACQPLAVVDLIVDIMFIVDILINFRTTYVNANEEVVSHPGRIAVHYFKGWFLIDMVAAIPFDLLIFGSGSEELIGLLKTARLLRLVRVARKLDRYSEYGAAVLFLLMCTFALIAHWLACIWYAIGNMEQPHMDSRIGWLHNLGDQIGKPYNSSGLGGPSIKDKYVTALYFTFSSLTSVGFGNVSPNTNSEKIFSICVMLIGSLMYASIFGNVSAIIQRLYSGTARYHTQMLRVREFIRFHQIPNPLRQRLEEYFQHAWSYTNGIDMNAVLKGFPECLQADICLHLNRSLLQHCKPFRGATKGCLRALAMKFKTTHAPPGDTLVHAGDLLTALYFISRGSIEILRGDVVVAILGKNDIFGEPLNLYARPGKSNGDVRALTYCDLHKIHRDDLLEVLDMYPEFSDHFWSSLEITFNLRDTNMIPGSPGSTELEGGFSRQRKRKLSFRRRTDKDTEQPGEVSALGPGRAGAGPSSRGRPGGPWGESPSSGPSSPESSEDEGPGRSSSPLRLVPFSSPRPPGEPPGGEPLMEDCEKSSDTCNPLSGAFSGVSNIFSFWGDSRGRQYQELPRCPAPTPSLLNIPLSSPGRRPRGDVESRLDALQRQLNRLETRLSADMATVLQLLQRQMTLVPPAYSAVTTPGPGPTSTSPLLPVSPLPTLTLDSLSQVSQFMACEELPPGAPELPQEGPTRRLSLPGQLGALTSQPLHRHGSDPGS
row,Compound,"hERG current change (%, negative = inhibition) at 10uM"
1,CC(C)CC(C(=O)N1CCOCC1)N1Cc2ccccc2C1=O (centres unmarked),29.3%
2,CCN(CC)CCC(c1ccc2c(c1)OCO2)c1c(OC)cc(OC)c2ccc(=O)oc12 (centres unmarked),-46.2%
3,O=C(COC(=O)c1ccc(S(=O)(=O)N2CCCC2)cc1)NCc1ccco1,-10.1%
4,CC(Oc1ccc(Br)cc1)C(=O)N1CCC(C(N)=O)CC1 (centres unmarked),-78.1%
5,COc1ccccc1NC(=O)c1nnn(CC(=O)Nc2cc(C)cc(C)c2)c1N,17%
6,CCCOc1ccc(NC(=O)CC2C(=O)N(CC)C(=S)N2CCNC(C)=O)cc1 (centres unmarked),-11.5%
7,CCN1CCCC1CNC(=O)c1ccc(Sc2ccc(F)cc2)c([N+](=O)[O-])c1 (centres unmarked),-66.5%
8,COCCSc1nnc(NC(=O)c2cc(C(=O)OC)cc([N+](=O)[O-])c2)s1,11.4%
9,O=C(COC(=O)CC1CC2CCC1C2)Nc1ccc(F)cc1 (centres unmarked),-22.4%
10,Cc1ccc(CCC(=O)Nc2ccc([N+](=O)[O-])cc2)o1,0.967%
11,CCOc1ccc(C(CCc2ccccc2)NC(=O)c2ccccc2)cc1OCC (centres unmarked),-19.1%
12,CCOc1ccccc1N1CCN(c2nc(N)c(C#N)c(CC#N)c2C#N)CC1,-37.2%
13,O=C(NCCCN1CCOCC1)c1c(O)c2cc(Br)cc(Br)c2[nH]c1=O,-64.6%
14,O=C1Cc2ccccc2C(=O)N1Cc1cccc(Cl)c1,11.5%
15,CC(CCN1C(Nc2ccccc2)=NC[C@@H]1Cc1ccccc1)c1ccccc1 (some centres unmarked),-74.8%
16,O=C(c1ccc(Cl)c(S(=O)(=O)N2CCOCC2)c1)N1CCN(c2ccccc2F)CC1,-15.1%
17,O=C(c1cccs1)N1CCN(c2ccc(F)cc2)CC1,-9.63%
18,O=C(CNC(c1ccccc1)c1ccccc1)Nc1cc([N+](=O)[O-])ccc1Cl,10.7%
19,c1ccc(Cn2c(NCc3ccccn3)nc3ccccc32)cc1,-39%
20,CN(C)c1ccc(CN(C(=O)COc2ccc(F)cc2)C2CCS(=O)(=O)C2)cc1 (centres unmarked),-16.6%
21,O=C1CCCC2=C1C(c1ccccc1)n1c(s/c(=C/c3cccc(F)c3)c1=O)=N2 (centres unmarked),16%
22,CC(=O)N1N=C(c2cccnc2)OC1c1ccc(C(C)C)cc1 (centres unmarked),-30.1%

row,Compound,"hERG current change (%, negative = inhibition) at 10uM"
1,N#CC(c1ccccn1)c1ncc(C(F)(F)F)cc1Cl (centres unmarked),23.5%
2,CC1=C(C(=O)OCC(C)C)C2(O)C(=O)c3ccccc3C2(O)N1 (centres unmarked),3.4%
3,C(=C\c1ccccc1)/C=N/Nc1ccc2nncn2n1,-19.7%
4,CC(C)CC(C(=O)OCC(=O)c1c(N)n(C)c(=O)n(C)c1=O)N1C(=O)c2ccccc2C1=O (centres unmarked),-27%
5,O=C(NCC1CCCO1)c1ccc[nH]1 (centres unmarked),12.3%
6,O=Cc1ccc(-n2nncc2-c2ccc([N+](=O)[O-])cc2)cc1,-67.3%
7,CCn1c(=O)cc(SCC(=O)N2CCN(c3ccccc3F)CC2)c2ccccc21,-21.7%
8,COc1cc(-c2noc(C)c2/C=C/c2cccc([N+](=O)[O-])c2)cc(OC)c1OC,-2.59%
9,CCCC(=O)NCCc1nc2ccccc2n1CCC,1.27%
10,CCc1ccc(OCc2nnc(SCC(=O)Nc3cccc(C(=O)N4CCOCC4)c3)o2)cc1,-61.4%
11,Cc1ccc2nc(NC(=O)CSc3nc(=O)n(CCCN(C)C)c4c3CCC4)sc2c1,-50.2%
12,O=C(NC1(Cc2ccccc2)CCN(CCc2cccs2)C1=O)c1ccccc1 (centres unmarked),-1.81%
13,CN1CCN(C2Cc3cc(Cl)ccc3Sc3cc(F)ccc32)CC1.CS(=O)(=O)O (centres unmarked),-38.2%
14,COc1cc(CNCc2ccncc2)cc(Br)c1OCc1ccccc1F.Cl,-43.3%
15,Cc1cc(=O)[nH]c2nnc(-c3ccc(Br)cc3)n12,5.99%
16,C=CCC(=O)OCCCCCCOc1ccc(C(=O)O)cc1,-3.87%
17,COCc1c(C(=O)N2CCN(c3ncccn3)CC2)oc2ccccc12,-7.68%
18,CN1C[C@@H]2C[C@@H](c3cccn3-c3ccccn3)N3CCC[C@@]23C1=O,-43.6%
19,CSc1cccc(CN2CCC(Oc3cccc(C(=O)N4CCCC4)c3)CC2)c1,-44.4%
20,O=C(NCc1ccc(F)cc1)c1ccccc1OCc1ccccc1,-8.06%
21,CCc1ccc2c(c1)Sc1ccccc1CC2N1CCN(C)CC1.CS(=O)(=O)O.O (centres unmarked),-69%
22,Cc1ccc(S(=O)(=O)N2CCC(C(=O)NCCC3=CCCCC3)CC2)cc1C,-11.6%
